# Data reported in PubChem BioAssay (EPA / NIEHS).
# Activity calls are given as the source filed them. How the source made its calls: active means hit-call score of the fitted dose curve at least 0.9, where 1 is the maximum; inactive means score below 0.9.
# Assay: APR_HepG2_MitoMembPot_24hr: Apredica 24-hour HepG2 Assay for Mitochondrial Membrane Potential (AID 2282911)
# Settings: imaging, actives raise or lower the signal
# Method: APR_HepG2_24hr is a cell-based, multiplexed-readout assay that uses HepG2, a human liver cell line, with measurements taken at 24 hours after chemical dosing in a 384-well plate.APR_HepG2_MitoMembPot_24hr is one of 10 assay component(s) measured or calculated from the APR_HepG2_24hr assay. It is designed to make measurements of dye binding, a form of membrane potential reporter, as detected with fluorescence intensity signals by HCS Fluorescent Imaging technology.Data from the assay component APR_HepG2_MitoMembPot_24hr was analyzed into 1 assay endpoint. This assay endpoint, APR_HepG2_MitoMembPot_24hr, was analyzed with bidirectional fitting relative to DMSO as the negative control and baseline of activity. Using a type of membrane potential reporter, gain or loss-of-signal activity can be used to understand changes in the signaling. Furthermore, this assay endpoint can be referred to as a primary readout, because this assay has produced multiple assay endpoints where this one serves a signaling function. To generalize the intended target to other relatable targets, this assay endpoint is annotated to the cell morphology intended target family, where the subfamily is organelle conformation.
# Cells were treated with dimethyl sulfoxide (DMSO) as a solvent control at a final concentration of 0.5% v/v or with compounds in DMSO with a resulting final DMSO concentration of 0.5% v/v. Compound treatment was done at concentrations of 0.39, 0.78, 1.56, 3.12, 6.24, 12.5, 25, 50, 100, and 200 uM in duplicate on each plate. Cells were treated with compounds for 1, 24, or 72 hr. Carbonyl […] m-chloro-phenylhydrazone (CCCP) and taxol were used as positive controls for mitochondrial function and cytoskeletal stability, respectively; DMSO served as the negative control for this experiment. Cells were fixed by the direct addition of 50 uL formaldehyde in Hank's Balanced Salt Solution (HBSS) to a final concentration of 3.7%. After incubation in the fixation medium for 30 min at room temperature (293-298 K), cells were rinsed twice with HBSS and treated with cell permeabilization buffer (16 uL of 0.5% Triton X-100) for 10 min at room temperature (293-298 K) before labeling. For mitochondrial membrane potential and mitochondrial measurements, pre-fixed cells were incubated with 50 uL of MitoTracker Red CMXRos (Invitrogen) at a concentration of 250 nM for 30 min before fixation. In the remaining cases, post-fixed cells were labeled by incubation with a multiplexed mixture of primary antibodies in HBSS for 60 min at room temperature (293-298 K) to detect immunoreactivity of c-Jun (1:500), phospho-histone H3 (1:100), phospho-histone H2A.x (1:200), p53 (1:400), alpha-tubulin (1:200) and Hoechst 33342 (2 ug/mL). Cells were labeled for multiplexed imaging on two separate plates: a) Hoechst 33342, MitoTracker Red, phospho-histone H3, and alpha-tubulin, and b) Hoechst 33342, phospho-histone H2A.x, and c-Jun. A final rinse with HBSS (50 uL) was performed before analysis. The primary and secondary antibodies for the proteins were phospho-histone H3 (rabbit anti-phospho-histone H3 and FITC-donkey anti-rabbit IgG), phospho-histone H2A.x (mouse anti-phospho-histone H2A.x and FITC-donkey anti-mouse IgG), c-Jun (rabbit anti-phospho-c-Jun and Cy3-donkey anti-rabbit IgG), p53 (sheep anti-p53 and Cy5-donkey anti-sheep IgG), alpha-tubulin (mouse anti-alpha-tubulin and Cy5-donkey anti-mouse IgG). These antibodies are available as the CellCiphr HepG2 assay kit (Millipore).Digital images of each well were captured using a Cellomics ArrayScan VTI (Thermo Scientific Cellomics) (0.8 NA objective, 0.63x optical coupler, and XF-93 filter set) at 20x magnification. The images were acquired using the autofocus feature of the ArrayScan instrument, which entails the following steps. First, the camera focuses on channel 1 (Hoechst 33342), where nuclei are identified. Second, a Z offset of 1 um is used for capturing mitochondria (MitoTracker Red). […]
SMILES,outcome,AC50
Cc1nc(-c2ccc3c(c2)CCN(CCC2CCC(NC(=O)/C=C/c4ccc(F)cc4)CC2)CC3)no1 (stereo not given),inactive,–
O=[N+]([O-])C(CO)(CO)CO,inactive,–
COc1ccc(S(=O)(=O)N2C(=O)[C@@](c3ccccc3OC)(N3C[C@H](O)C[C@H]3C(=O)N(C)C)c3cc(Cl)ccc32)c(OC)c1,inactive,–
Cc1ccc2ncccc2c1,inactive,–
CCCCCCOCCO,inactive,–
CCOC(=O)C(C)(C)Oc1ccc(Cl)cc1,–,121 µM (active)
OC[C@@H](O)[C@@H](O)[C@H](O)[C@H](O)CO,inactive,–
CCCCCCCCCCCCCO,inactive,–
Cc1ccc(N(C)C)cc1,inactive,–
COc1cc(-c2nc(NC(=O)c3cc4cc(C)cc(C)c4n3CC(=O)O)sc2CCC2CCCCC2)c(OC)cc1Cl,–,15 µM (active)
Nc1nc(N)c2nc(CNc3ccc(C(=O)N[C@@H](CCC(=O)O)C(=O)O)cc3)cnc2n1,inactive,–
COc1cccc2c1C(=O)c1c(O)c3c(c(O)c1C2=O)C[C@@](O)(C(=O)CO)C[C@@H]3O[C@H]1C[C@H](N)[C@H](O)[C@H](C)O1,inactive,–
O=C(N[C@@H](Cc1ccccc1)[C@@H](O)C(=O)N1C[C@@H](O)[C@@H](O)C1)c1cc2cc(Cl)ccc2[nH]1,–,86.4 µM (active)
O=C(O)Cc1ccccc1Nc1c(Cl)cccc1Cl,inactive,–
CCCCOC(=O)CCCCCCCCC(=O)OCCCC,inactive,–
CCCCCCCCCCO,inactive,–
Oc1ccc2ccccc2c1N=Nc1ccccc1,–,0.0816 µM (active)
Nc1ccccc1N,inactive,–
NCCO,inactive,–
O=C(O)CCCCC(=O)O,inactive,–

SMILES,outcome,AC50
O=c1[nH]cc(F)c(=O)[nH]1,inactive,–
COc1ccc(C)cc1N,inactive,–
CCc1c(C(=O)NN2CCCCC2)nn(-c2ccc(Cl)cc2Cl)c1-c1ccc(Br)cc1,inactive,–
Cc1oc(-c2ccccc2)nc1CCOc1cccc2c1ccn2CCC(=O)O,inactive,–
CC=Cc1ccc(O)c(OC)c1,inactive,–
CC(C)(C)c1cc(O)c(C(C)(C)C)cc1O,inactive,–
C[Si]1(C)O[Si](C)(C)O[Si](C)(C)O[Si](C)(C)O1,inactive,–
CN[C@H]1CC[C@@H](c2ccc(Cl)c(Cl)c2)c2ccc(S(N)(=O)=O)cc21,inactive,–
Cc1ccc(C)c(C)c1,inactive,–
CCCCCCCCCCC,inactive,–
Cc1ccc(C(C)C)c(O)c1,inactive,–
Oc1ccc2c(c1)OC[C@@H](N1CCC(O)(c3ccc(F)cc3)CC1)[C@H]2O,–,58.7 µM (active)
Cc1cc(NC(=O)C(=O)O)cc(C)c1Oc1ccc(O)c2c1CCC2,inactive,–
CCCCC(CC)COC(=O)CC(C(=O)OCC(CC)CCCC)S(=O)(=O)O (stereo not given),inactive,–
Cc1nc(C)nc(N2C[C@@H](C)N(c3ccnc([C@@H](C)O)n3)[C@@H](C)C2)n1,inactive,–
Clc1cc(Cl)c(Cl)cc1Cl,inactive,–
CC(=O)C(C)=CC1C(C)=CCCC1(C)C (stereo not given),inactive,–
Cc1cccc([N+](=O)[O-])c1C,inactive,–
CCCc1cc(=O)[nH]c(=S)[nH]1,inactive,–
CC(=O)Oc1ccccc1C(=O)O,inactive,–
